Results on 7 compounds are retold here after PubChem BioAssay (Tox21).

The structures appear in SMILES notation. Several values for one entry are separate records, joined by “and”; a condition that tells them apart may be missing. Equal values may be shown once. Records with an inconclusive call do not appear. Where a structure was tested more than once in an assay, its records may differ in their call. Activity calls are given as the source filed them. Unless noted, calls follow the shape of the dose curve; as a rule, active = well fitted curve in the direction sought with a large enough effect in the repeat runs; inconclusive = weak or mixed curves; inactive = no such curve, though single readings can be large; an effect the other way counts as inactive or inconclusive.

Experiment [1] in a line: qHTS assay to identify small molecule antagonists of the sonic hedgehog signaling (Shh) pathway (AID 1259369; calls by dose curve; also: nearly all actives have a fitted effect of over 45% in size; also: potency is read from the fitted curve at half-maximal effect). The essentials: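 Stable Gli1-Luc reporter NIH/3T3 clone; quantitative HTS in stimulated mode with conditioned medium. Luminescence measured after 24hr compound treatment at 37 C.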
The nature of experiment [2]: qHTS assay to identify small molecule agonists of the androgen receptor (AR) signaling pathway in the presence of an antagonist - cell viability counter screen (AID 1259379).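 Also: MDA-kb2 human breast cancer cells carrying an MMTV luciferase reporter; series mostly up to about 92 µM; nearly all actives have a fitted effect of over 25% in size.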 The essentials: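 Nilutamide-containing (3.0uM final) MDA-kb2 cultures, 3,000 cells/well, were treated with compounds across 15 concentrations. After 16 hr at 37C with no CO2, cell viability was determined by CellTiter-Fluor fluorescence in the luciferase assay wells.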
In general terms: qHTS replaces the single test concentration by a dilution series.

A short description of experiment [3]: qHTS assay to identify small molecule agonists of the estrogen receptor beta (ER-beta) signaling pathway - cell viability counter screen (AID 1259380). Also: nearly all actives have a fitted effect of over 30% in size. Also: potency is read from the fitted curve at half-maximal effect. Put shortly:
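Steps: plate ER-beta-UAS-bla HEK293T cells, rest 6 hr; add compounds in DMSO; incubate 16 hr at 37C, 5% CO2; add FRET substrate 2 hr; add CellTiter-Glo, wait 30 min at room temperature; read luminescence.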

A short description of experiment [4]: qHTS assay to identify small molecule antagonists of the estrogen receptor beta (ER-beta) signaling pathway - cell viability counter screen (AID 1259382). Also: nearly all actives have a fitted effect of over 55% in size. Also: potency is read from the fitted curve at half-maximal effect. The essentials: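 Viability is scored by CellTiter-Glo luminescence (30 min, room temperature) in ER-beta-UAS-bla HEK293T wells already read for reporter fluorescence. Compound exposure lasts 16 hr at 37C alongside 1nM 17-beta-estradiol in charcoal-stripped serum medium.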

Experiment [5] addresses Estrogen receptor (Homo sapiens) (UniProt P03372). The experiment in a line: qHTS assay to identify small molecule agonists of the estrogen receptor alpha (ER-alpha) signaling pathway in the presence of an antagonist (AID 1259383; calls by dose curve; also: top concentration of the series differs between compounds; nearly all actives have a fitted effect of over 15% in size). The essentials:
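Readout was ERE-driven luciferase luminescence in VM7Luc4E2 cells, which express full-length ER-alpha endogenously. Compounds were tested at 15 concentrations for 22hr alongside 10.0nM ICI-182,780 (final concentration).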

Experiment [6] is described as follows: qHTS assay to identify small molecule agonists or antagonists of the thyroid stimulating hormone receptor (TSHR) signaling pathway - wild type cell line counter screen (AID 1259384; calls by dose curve). Put shortly:
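Wild-type HEK293 cells were plated 18 h at 37 C/5% CO2, pin-dosed with compound plus Ro20-1724 medium, held 30 min at room temperature, then given cAMP-d2 and anti-cAMP-cryptate; fluorescence was read after 1 h. Fifteen concentrations, triplicate.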

Experiment [7] can be described thus: qHTS assay to identify small molecule agonists of the estrogen receptor alpha (ER-alpha) signaling pathway in the presence of an antagonist - cell viability counter screen (AID 1259386).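 Also: series mostly up to about 92 µM; cells exposed to compounds for 22 h at 37 °C before the viability read; nearly all actives have a fitted effect of over 30% in size.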 Put shortly: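 In this counter screen, compound effects on VM7Luc4E2 viability were tested in the presence of the antagonist ICI-182,780 at 10.0nM final. Compounds were dosed at 15 concentrations, exposure lasted 22hr, and the CellTiter-Fluor signal was read.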

The target in experiment [8] is Progesterone receptor (Homo sapiens) (UniProt P06401). Kind of experiment: qHTS assay to identify small molecule agonists of the progesterone receptor (PR) signaling pathway (AID 1346784; calls by dose curve; also: nearly all actives have a fitted effect of over 30% in size). Put shortly: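 Fluorescence from LiveBLAzer B/G FRET substrate cleavage (2 hr, RT) reported PR activation in PR-UAS-bla HEK 293T cells treated 16 hr at 37C/5% CO2 with compounds; medium contained 2% charcoal-stripped FBS.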
Chain of Progesterone receptor (Homo sapiens) (P06401 whole entry, looked up): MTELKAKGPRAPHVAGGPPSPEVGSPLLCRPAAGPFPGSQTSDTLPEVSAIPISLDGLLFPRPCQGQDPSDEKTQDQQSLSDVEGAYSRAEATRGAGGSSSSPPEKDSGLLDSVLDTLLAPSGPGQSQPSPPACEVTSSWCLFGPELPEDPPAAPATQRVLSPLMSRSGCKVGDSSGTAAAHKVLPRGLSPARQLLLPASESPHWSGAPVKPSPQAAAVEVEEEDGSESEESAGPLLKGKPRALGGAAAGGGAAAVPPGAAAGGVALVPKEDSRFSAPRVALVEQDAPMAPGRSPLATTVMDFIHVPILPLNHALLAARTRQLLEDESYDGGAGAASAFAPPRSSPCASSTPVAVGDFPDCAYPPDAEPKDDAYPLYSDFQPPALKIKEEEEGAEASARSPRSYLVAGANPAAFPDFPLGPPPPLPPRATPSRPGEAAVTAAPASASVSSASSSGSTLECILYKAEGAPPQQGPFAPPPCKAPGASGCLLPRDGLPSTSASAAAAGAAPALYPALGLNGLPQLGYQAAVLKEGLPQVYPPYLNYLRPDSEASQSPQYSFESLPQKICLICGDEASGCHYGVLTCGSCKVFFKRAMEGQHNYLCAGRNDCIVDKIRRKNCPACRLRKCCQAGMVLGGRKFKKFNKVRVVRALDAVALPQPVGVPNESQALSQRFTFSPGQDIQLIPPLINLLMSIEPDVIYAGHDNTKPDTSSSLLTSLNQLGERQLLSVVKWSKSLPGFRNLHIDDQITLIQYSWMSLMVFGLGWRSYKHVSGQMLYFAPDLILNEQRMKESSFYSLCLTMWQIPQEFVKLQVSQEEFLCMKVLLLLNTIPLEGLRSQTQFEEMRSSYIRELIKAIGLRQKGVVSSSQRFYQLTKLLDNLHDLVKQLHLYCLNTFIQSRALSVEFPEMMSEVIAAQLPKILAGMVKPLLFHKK

Experiment [9] has the same target. The experiment in a line: qHTS assay to identify small molecule antagonists of the progesterone receptor (PR) signaling pathway (AID 1346795; active = well fitted inhibition curve with a large enough effect in the signal ratio in the repeat runs, not every such curve was filed as active; the % refers to the signal ratio; also: potency is read from the fitted curve at half-maximal effect). Put shortly:
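Fluorescence intensity measured 2 hr after adding beta-lactamase FRET substrate to PR-UAS-bla HEK293T cells that had been co-treated 16 hr with compound and 1 nM R5020 (final concentration) in 2% charcoal-stripped FBS.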

A short description of experiment [10]: qHTS assay to identify small molecule antagonists of the progesterone receptor (PR) signaling pathway - cell viability counter screen (AID 1346798). Also: series mostly up to about 92 µM; nearly all actives have a fitted effect of over 50% in size. The essentials:
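CellTiter-Glo luminescence; PR-UAS-bla HEK293T, 3,000 cells/well; compound + R5020, 16 hr, 37C/5% CO2; 30 min RT before read.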

A short description of experiment [11]: qHTS assay to identify small molecule agonists of the progesterone receptor (PR) signaling pathway - cell viability counter screen (AID 1346799; calls by dose curve; also: nearly all actives have a fitted effect of over 45% in size). Put shortly:
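In parallel with the beta-lactamase readout, cytotoxicity toward PR-UAS-bla HEK293T cells was measured by CellTiter-Glo luminescence following 16 hr compound incubation in 2% charcoal-stripped FBS medium.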

Experiment [12] is described as follows: qHTS assay to identify small molecule antagonists of the TGF-beta/Smad signaling pathway - cell viability counter screen (AID 1346824). Also: nearly all actives have a fitted effect of over 50% in size. The essentials: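 SBE-bla HEK 293T cells were plated overnight at 37 C, then given compounds in DMSO plus TGF-beta1 (added as 0.25 ng/mL solution) for 5 hr. After the bla read, CellTiter-Glo was added to the same wells and luminescence read after 30 min at room temperature.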

The nature of experiment [13]: qHTS assay to identify small molecule agonists of the TGF-beta/Smad signaling pathway - cell viability counter screen (AID 1346829). Also: nearly all actives have a fitted effect of over 45% in size. Also: potency is read from the fitted curve at half-maximal effect. Put shortly:
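HEK 293T SBE-bla line, 5 hr compound exposure at 37 C, multiplexed CellTiter-Glo viability read by luminescence.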

Experiment [14] in a line: qHTS assay to identify small molecule agonists of the TGF-beta/Smad signaling pathway (AID 1346859; active = well fitted activation curve with a large enough effect in the signal ratio in the repeat runs, not every such curve was filed as active; the % refers to the signal ratio; also: series mostly up to about 77 µM). The essentials: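 After overnight seeding, SBE-bla HEK 293T cells are dosed with compounds in DMSO and kept 5 hr at 37 C, 5% CO2. LiveBLAzer-type FRET substrate is then applied for 2 hr at room temperature.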
Experiment [15] concerns the target Thyrotropin-releasing hormone receptor (Homo sapiens) (UniProt P34981). Kind of experiment: qHTS assay to identify small molecule antagonists of the thyrotropin-releasing hormone receptor (TRHR) signaling pathway (AID 1346877; active = well fitted inhibition curve with a large enough effect in the repeat runs, not every such curve was filed as active; also: series mostly up to about 51 µM). Put shortly:
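Kinetic fluorescence (3 min, 1 s resolution) following stimulation with TRH at 1 nM final; HEK293 cells bearing human TRHR; 5 min compound preincubation at RT; concentration-response over 15 points, triplicates.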

Experiment [16] has the same target. Kind of experiment: qHTS assay to identify small molecule agonists of the thyrotropin-releasing hormone receptor (TRHR) signaling pathway (AID 1346891; calls by dose curve; also: potency is read from the fitted curve at half-maximal effect;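 as to activation: HEK293 cells expressing TRHR with calcium dye readout; series mostly up to about 58 µM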). Put shortly:
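Compounds were tested as agonists at 15 concentrations, in triplicate, on TRHR-Hek293 cells; calcium-sensitive dye fluorescence was recorded for 3 min following addition.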

For experiment [17], the target named is Thyrotropin receptor (Homo sapiens) (UniProt P16473). The experiment in a line: qHTS assay to identify small molecule antagonists of the thyroid stimulating hormone receptor (TSHR) signaling pathway (AID 1259385; calls by dose curve; also: nearly all actives have a fitted effect of over 20% in size). The essentials: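 TSHR-HEK293 cells were plated and held 18 h at 37C/5% CO2, then given compound plus Ro20-1724 and stimulated with TSH at 1.5 ng/mL final. After 30 min at room temperature, cAMP was detected with cAMP-d2/anti-cAMP-cryptate (1 h) by fluorescence.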
Chain of Thyrotropin receptor (Homo sapiens) (P16473 whole entry, looked up): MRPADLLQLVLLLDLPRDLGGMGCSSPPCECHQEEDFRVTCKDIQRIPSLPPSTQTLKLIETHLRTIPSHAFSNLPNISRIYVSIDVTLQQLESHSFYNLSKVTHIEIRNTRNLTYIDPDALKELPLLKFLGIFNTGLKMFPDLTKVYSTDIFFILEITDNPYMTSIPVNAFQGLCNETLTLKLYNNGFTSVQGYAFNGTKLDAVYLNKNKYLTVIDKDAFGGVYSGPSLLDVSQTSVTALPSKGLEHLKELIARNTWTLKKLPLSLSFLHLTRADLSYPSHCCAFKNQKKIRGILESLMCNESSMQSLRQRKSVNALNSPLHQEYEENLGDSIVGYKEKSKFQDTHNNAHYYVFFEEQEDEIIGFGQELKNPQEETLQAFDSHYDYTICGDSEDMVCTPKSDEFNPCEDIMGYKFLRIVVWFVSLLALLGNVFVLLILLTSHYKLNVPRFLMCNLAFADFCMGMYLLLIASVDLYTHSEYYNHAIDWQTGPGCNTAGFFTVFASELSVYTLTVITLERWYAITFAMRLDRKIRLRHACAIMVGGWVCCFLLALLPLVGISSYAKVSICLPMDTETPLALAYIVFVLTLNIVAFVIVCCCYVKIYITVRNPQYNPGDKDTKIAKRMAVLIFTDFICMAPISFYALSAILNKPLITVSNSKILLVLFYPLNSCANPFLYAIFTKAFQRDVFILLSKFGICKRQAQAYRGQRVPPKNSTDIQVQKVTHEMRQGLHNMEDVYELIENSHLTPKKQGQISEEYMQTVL

Chain of Thyrotropin-releasing hormone receptor (Homo sapiens) (P34981 whole entry, looked up): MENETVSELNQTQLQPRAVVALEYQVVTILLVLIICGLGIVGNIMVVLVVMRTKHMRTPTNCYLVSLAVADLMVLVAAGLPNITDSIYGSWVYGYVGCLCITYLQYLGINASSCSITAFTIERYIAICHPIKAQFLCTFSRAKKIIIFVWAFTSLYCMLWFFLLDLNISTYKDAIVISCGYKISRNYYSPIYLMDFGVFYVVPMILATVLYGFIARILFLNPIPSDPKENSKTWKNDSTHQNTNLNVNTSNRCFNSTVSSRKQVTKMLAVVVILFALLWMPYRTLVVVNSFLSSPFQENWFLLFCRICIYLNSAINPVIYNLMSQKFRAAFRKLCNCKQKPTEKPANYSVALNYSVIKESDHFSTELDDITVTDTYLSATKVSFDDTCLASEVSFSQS
Chain of Estrogen receptor (Homo sapiens) (P03372 whole entry, looked up): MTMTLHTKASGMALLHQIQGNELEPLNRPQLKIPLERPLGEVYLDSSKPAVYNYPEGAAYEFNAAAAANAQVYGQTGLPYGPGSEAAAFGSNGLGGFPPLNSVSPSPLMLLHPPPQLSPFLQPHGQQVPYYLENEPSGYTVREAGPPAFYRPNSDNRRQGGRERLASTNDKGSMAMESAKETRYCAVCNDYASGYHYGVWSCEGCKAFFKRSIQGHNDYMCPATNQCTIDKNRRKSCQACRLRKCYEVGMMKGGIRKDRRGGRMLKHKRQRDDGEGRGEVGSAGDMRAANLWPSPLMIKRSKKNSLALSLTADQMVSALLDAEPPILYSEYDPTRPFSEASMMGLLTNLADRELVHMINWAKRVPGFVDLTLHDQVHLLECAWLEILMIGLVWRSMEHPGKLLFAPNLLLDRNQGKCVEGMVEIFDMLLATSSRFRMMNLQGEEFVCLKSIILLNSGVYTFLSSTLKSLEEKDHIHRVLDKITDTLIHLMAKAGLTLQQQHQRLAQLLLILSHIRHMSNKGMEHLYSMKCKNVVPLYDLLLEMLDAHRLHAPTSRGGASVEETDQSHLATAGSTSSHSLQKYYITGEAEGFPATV

For the compound `COCC(C)O` (centres undefined), the Potency entry in experiment [1], in experiment [2], in [3], in experiment [4], in experiment [5] and in experiment [7] was “inactive” in each case. For the same compound, the Potency result in [8], in experiment [9], in experiment [10], in experiment [11], in experiment [12] and in experiment [13] was “inactive” each time. Also, the Potency entry in [16] was “inactive”. Moreover, the result in experiment [6], in [14] and in experiment [15] was inactive.

As for `c1ccc2ccccc2c1`, the Potency entry in experiment [1], in experiment [2], in experiment [3], in experiment [4], in experiment [7] and in experiment [8] was “inactive” each time. The Potency entry in experiment [9], in experiment [10], in experiment [11], in [12], in experiment [13] and in experiment [16] was “inactive” each time. The compound was called inactive in experiment [6], in experiment [14] and in experiment [15].

With `CC1(C)CC(N=C=O)CC(C)(CN=C=O)C1` (centres undefined), the Potency result in experiment [1], in experiment [2], in [3], in experiment [4], in experiment [7] and in experiment [8] was “inactive” in each case. The Potency entry in experiment [9], in experiment [10], in experiment [11], in [12], in [13] and in [16] was “inactive” each time. Besides, the compound was classed as inactive in experiment [6], in experiment [17], in experiment [14] and in [15].

For the compound `O=S(=O)(Oc1ccc(Cl)cc1Cl)c1ccccc1`, the Potency result in experiment [1], in experiment [2], in experiment [3], in [4], in experiment [7] and in experiment [8] was “inactive” in each case. Moreover, the Potency entry in experiment [10], in experiment [11], in experiment [12] and in [13] was “inactive” each time. For the same compound, the compound was called inactive in experiment [6] and in experiment [14]. For the same compound, in experiment [9], the Potency is 8.78 µM (active) and 12.2 µM (active).

In the case of `CCCCCCCCCCCCN`, the Potency result in experiment [1], in [2], in experiment [7], in [8], in experiment [10] and in [11] was “inactive” throughout. Moreover, the Potency entry in experiment [3] is “inactive and 30.6 µM (active)”; in [4], 54.5 µM (active) and inactive; in [13], “inactive and 21.9 µM (active)”; in experiment [16] it was “inactive and 38.9 µM (active)”. Further, the result in experiment [6], in experiment [17], in [14] and in experiment [15] was inactive.

Consider `C=C(C#N)C(=O)OCC`, for which the Potency entry in experiment [1] was “inactive and 15.4 µM (active)”. Further, the Potency result in experiment [2], in experiment [3], in experiment [4], in experiment [7], in experiment [8] and in [10] was “inactive” throughout. Also, the Potency result in experiment [11], in experiment [12], in [13] and in [16] was “inactive” each time. Moreover, the compound was called inactive in [6], in experiment [14] and in [15].

As to `CC[Si](OC(C)=O)(OC(C)=O)OC(C)=O`, the Potency entry in experiment [1], in experiment [2], in experiment [3], in experiment [4], in experiment [5] and in experiment [7] was “inactive” in each case. Moreover, the Potency entry in experiment [8], in experiment [9], in experiment [10], in experiment [11], in experiment [12] and in [13] was “inactive” throughout. For the same compound, the Potency entry in experiment [16] is “inactive”. Moreover, the compound was called inactive in experiment [6], in experiment [14] and in experiment [15].
